Only a selection was taken, and hits are over-represented in it overall.
AmpC inh detg = qHTS Inhibitors of AmpC Beta-Lactamase (assay with detergent); P00811; AmpC hydrolysis of nitrocefin, absorbance 480 nm, 0.01% Triton; Potency, µM (highest dose often 114 µM), for inactives: at the highest dose activity change, negative = inhibition, usual class: inhibitors; 0.041% of 370,000 active; AID 485294, 2010;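 also: potency is read from the fitted curve at half-maximal effect; 0% = no-compound wells and -100% = no-enzyme wells; nearly all actives have a fitted effect of over 25% in size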
Target sequence (P00811 whole entry, looked up): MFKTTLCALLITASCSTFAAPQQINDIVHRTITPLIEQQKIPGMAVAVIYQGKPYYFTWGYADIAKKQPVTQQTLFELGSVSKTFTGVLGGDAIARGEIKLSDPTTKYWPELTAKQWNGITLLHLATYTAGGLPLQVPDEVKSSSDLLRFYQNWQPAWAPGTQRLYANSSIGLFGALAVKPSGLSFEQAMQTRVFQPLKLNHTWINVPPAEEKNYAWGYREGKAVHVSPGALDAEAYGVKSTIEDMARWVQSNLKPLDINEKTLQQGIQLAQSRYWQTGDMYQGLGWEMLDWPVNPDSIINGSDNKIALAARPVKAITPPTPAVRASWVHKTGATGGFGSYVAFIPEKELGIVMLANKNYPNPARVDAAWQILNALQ
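20 mM phosphate pH 7.0 + 0.01% (detergent screen) or 0.0001% Triton X-100; 5.3 nM AmpC reagent; cpd preinc 15 min RT; nitrocefin (800 uM stock) to start; A480 q20 s × 4 min; Activity was normalised to no-enzyme and no-compound control wells.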
CHX counter = Cycloheximide Counterscreen for Small Molecule Inhibitors of Shiga Toxin. cell reporter, cycloheximide protein synthesis inhibition counterscreen. max response, %. 12% of 300,000 active. AID 2314, 2010; in the data active = max response mostly above about 13%, no sharp cut-off; inactive = mostly below about 14%; also: read at 38.3 µM for the half of the compounds with a filed dose; 0% is about no effect
AmpC inh no detg = qHTS Inhibitors of AmpC Beta-Lactamase (assay without detergent); P00811; AmpC nitrocefin hydrolysis, absorbance 480 nm, 0.0001% Triton; Potency, µM (series often up to 57.1 µM), for inactives: at the top dose activity change, negative = inhibition, actives largely listed as inhibitors; 0.52% of 330,000 active; AID 485341, 2010;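 also: potency is read from the fitted curve at half-maximal effect; plate controls were no compound for no effect and no enzyme for full effect; nearly all actives have a fitted effect of over 20% in size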
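20 mM phosphate pH 7.0 + 0.01% (detergent screen) or 0.0001% Triton X-100; 5.3 nM AmpC reagent; cpd preinc 15 min RT; nitrocefin (800 uM stock) to start; A480 q20 s × 4 min; Activity was normalised to no-enzyme and no-compound control wells.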
Shiga inhibitor = A qHTS for Small Molecule Inhibitors of Shiga Toxin; Vero cells, Shiga toxin protein synthesis inhibition reporter; 9.2% of 290,000 active; inhibition, % at 38.7 µM; in the data active = inhibition mostly above about 28%, no sharp cut-off; inactive = mostly below about 43%; also: 0% is about no effect
NS1 function inh = qHTS Assay for Inhibitors of Influenza NS1 Protein Function. AID 2326, 2010. 0.4% of 270,000 active. Potency, µM (highest dose often 46.1 µM), for the others: top-dose activity, positive = more growth; calls by dose curve; also: potency is read from the fitted curve at half-maximal effect; actives are rising curves; nearly all actives have a fitted effect of over 50% in size
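OD600 was taken as the measure of yeast growth restored by compound in an NS1-expressing S. cerevisiae strain. Cells had been washed out of glucose medium and diluted 1:100 into galactose -URA medium, pH 6.0.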
* marks the source's active call; other numbers are inactive results; u = inconclusive; x = no result given; [ ] = dose if it differs, or a comment. Unless noted, calls follow the shape of the dose curve; as a rule, active = well fitted curve in the direction sought with a large enough effect; inconclusive = small, poorly fitted or top-dose-only effect, or another doubt; inactive = no such curve, though single readings can be large; an effect the other way counts as inactive or inconclusive.

SMILES	AmpC inh detg	CHX counter	AmpC inh no detg	Shiga inhibitor	NS1 function inh
Cc1ccc(-n2c(C)nc3c(cnn3-c3ccccc3)c2=O)cc1	0%	x	x	x	x
Cc1[nH]c2c(ccc3cccnc32)c1C	-2%	17*	-13%	41*	-5%
COCCN1CCN(C(=O)C2CCC(=O)N(Cc3cccc(C(F)(F)F)c3)C2)CC1 (stereo unspecified)	3%	2	36%	-9	11%
CS(=O)(=O)c1ccccc1-c1nc(-c2cccc(Cl)c2)no1	u	9	16%	17	x
O=C(CCn1c(=O)c2ccccc2n(Cc2cccc(F)c2)c1=O)NCc1ccc2c(c1)OCO2	21%	x	x	x	x
CCOC(=O)c1c(C)[nH]c(C(=O)CSc2nccc(C)n2)c1C	-8%	37*	-11%	87*	10%
COc1ccc(CCNC(=O)c2ccccc2Cl)cc1OC	-2%	-2	-11%	2	0%
O=C(Nc1ccc(OC(F)(F)F)cc1)c1cc2ccccn2n1	3%	x	x	x	x
COc1ccc(NC(=O)C2COc3ccccc3C2)cc1Cl (stereo unspecified)	30%	x	x	x	x
C/C(CC(=O)Nc1ccccn1)=N\NC(=O)c1ccc2ccccc2c1	-9%	15*	-26%	28	-1%
Cc1ccc(NC(=O)CCNC(=O)c2ccc(Br)cc2)nc1	4%	18*	-17%	56*	-2%
COc1cc2c(cc1NC(=O)c1ccccc1F)CCCC2	-19%	50*	-19%	93*	-33%
COc1ccc(NC(=O)c2sccc2SCc2cccc(C(F)(F)F)c2)cc1	0%	16*	-22%	36*	5%
Clc1ccc(-c2nnc(SCc3ccon3)o2)c(Cl)c1	-13%	37*	-25%	61*	-19%
CCOC(=O)C1(Cc2ccccc2C)CCCN(C(=O)c2sccc2C)C1 (stereo unspecified)	-9%	29*	67%	20	-14%
Cc1c(CCC(=O)NCc2ccc(F)cc2)c(=O)oc2cc(O)ccc12	9%	x	x	x	x
Oc1ccc(Cl)cc1-c1cc(-c2ccco2)[nH]n1	-8%	30*	-37%	57*	-230%
Cc1ccc(C(=O)NCC(=O)OCC(=O)/C=C2\N(C)c3ccccc3C2(C)C)cc1C	-6%	-3	-5%	-3	-15%
CN1CCN(S(=O)(=O)c2cccs2)CC1	3%	-3	-14%	-5	6%
CC1=C(c2ccc(C(C)C)cc2)S(=O)(=O)NC1=NCc1ccccc1C	3%	x	x	x	x
CCN1C(=NCCc2c[nH]c3ccccc23)N[C@@H](c2ccccc2)C(C(=O)OC)=C1C	-22%	2	36%	-3	-2%
COc1ccc(C)cc1NC(=O)c1cc2c(s1)CCC2	1%	20*	-23%	56	-27%
CS(=O)(=O)N1CCC(Oc2ccccc2C(=O)NC(C2CC2)C2CC2)CC1	-3%	16	-3%	45*	-1%
CCN(C(=O)CSc1nnc2c3ccccc3n(CC)c2n1)C1CCS(=O)(=O)C1 (stereo unspecified)	6%	4	44%	17	u
CCOC(=O)c1[nH]c(C)c(C(=O)Nc2ccc(C)c(Cl)c2)c1C	u	9.0*	5%	8	-5%
SMILES	AmpC inh detg	CHX counter	AmpC inh no detg	Shiga inhibitor	NS1 function inh
O=S(=O)(Nc1ccc2oc3c(c2c1)CCCC3)c1cc(Cl)ccc1Cl	11%	x	x	x	x
Cc1cccc(C(=O)O/N=C(\N)c2cccc([N+](=O)[O-])c2)c1	-8%	53*	-23%	99*	-30%
Cc1c(O)cc2c(c1O)C(=O)CC(c1ccc(O)cc1)O2 (stereo unspecified)	-1%	0	-33%	-11	0%
O=C1Nc2ccc(NS(=O)(=O)c3cccs3)c3cccc1c23	-4%	12	8%	9	-11%
O=C(CCC(=O)c1ccccc1)Nc1ccc(F)c(Cl)c1	-6%	x	x	x	x
C/C(=N/N=C(/N)SCc1ccccc1)C(C)(C)C	-2%	27*	-19%	37	-1%
COc1ccc2nc3c(cc2c1)c(NC(=O)c1cccs1)nn3CC(C)C	2%	19*	17%	88*	x
O=C(Nc1ccc(Cl)cc1F)C1CC1c1ccccc1 (stereo unspecified)	-14%	14	-37%	x	-23%
Cc1ccc(S(=O)(=O)Oc2ccc(C)cc2/C=N/N=C2\NC(=O)C(C)S2)cc1 (stereo unspecified)	-14%	30*	-29%	73*	-6%
O=C(c1ccccc1Br)N(Cc1ccccc1F)C1CCS(=O)(=O)C1 (stereo unspecified)	10%	x	x	x	x
CCOc1ccc(/C=C/C(=O)c2ccccc2)cc1OC	-3%	56*	-17%	80*	-30%
COc1cc(/C=C/C(=O)O)cc(S(=O)(=O)NCCO)c1OC	1%	-7	-15%	-11	-1%
CC1=CCC2C(=O)N(c3ccc4ccccc4n3)C(=O)C2C1 (stereo unspecified)	0%	9.4*	0.14µM*	-33	0%
CN(C)C(=O)CSc1nnc(C23CC4CC(CC(C4)C2)C3)o1	0%	15*	-15%	39	1%
CCCNC(=O)C/C(C)=N/NC(=O)C(=O)Nc1ccccn1	6%	26*	-16%	29	0%
CC(C)Oc1ccc(/C(O)=C2/C(=O)C(=O)N(CCN3CCNCC3)C2c2cccc([N+](=O)[O-])c2)cc1 (stereo unspecified)	3%	-2	4%	7	17%
Cc1ccc(-c2cc(C(=O)N3CCCC3)c3ccccc3n2)s1	7%	20*	119%	52*	-35%
CCc1ccc(NC(=O)c2cc3nc(-c4ccc(C)cc4)cc(C(F)(F)F)n3n2)cc1	-1%	x	x	x	x
CC(C)(C)c1ccc(-c2nc(C#N)c(NCc3ccncc3)o2)cc1	-12%	57*	13%	91*	-42%
COCCN(C(=O)CSc1ccc2c(c1)OCCO2)c1c(N)n(CC(C)C)c(=O)[nH]c1=O	x	x	-15%	x	x
N=C(N)C(N=Nc1ccccc1)C(=N)N (stereo unspecified)	x	x	x	x	-4%
Cc1ccccc1C(=O)Nc1nnc(-c2ccco2)o1	-6%	33*	-15%	57*	4%
COc1ccc(Cl)cc1NS(=O)(=O)c1cccc(C(=O)NC2CC2)c1	x	x	-3%	x	x
N#CC1=C(N)OC2=C(CCC/C2=C/c2ccoc2)C1c1ccoc1 (stereo unspecified)	0%	10	0.28µM*	26	-33%
CCOc1ccc(NC(=O)CN2C(=O)CSC2=O)cc1	5%	15*	-13%	79*	2%
C=CCNc1nc(Cl)nc(Nc2ccccc2)n1	u	22*	-25%	40*	-9%
CCN(CC)CCN1C(=O)c2oc3ccccc3c(=O)c2C1c1ccccc1 (stereo unspecified)	4%	35*	4%	35	6%
CC(=O)NC1=NN(C(C)=O)C(C)(c2ccc(C)o2)S1 (stereo unspecified)	0%	19*	-5%	22	1%

Screens: PubChem BioAssay, National Center for Advancing Translational Sciences (NCATS)
